Test results reported in PubChem BioAssay AID1159580 (chemical genetic matrix, 2015).
Screen size: about 5,500 compounds; about 2,000 (36%) were called active. About 18% were inconclusive and are not listed. Rule as the data show it: active = normalized growth mostly below about 0.91 (no sharp cut-off); inconclusive = no clear call, values can overlap the other calls; inactive = mostly above about 0.92. This is one part of the list.

Assay: chemical genetic growth profiling, strain panel (AID 1159580);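 also: tested at 20 µM; growth read once vehicle control cultures reached saturation at 30 °C; 1 = growth at the plate median or of vehicle wells; lower values mean less growth of the strain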
Settings: S. cerevisiae deletion strains, growth OD

Measured: normalized growth

O=C(O)C1C(O)CCC2CN3CCc4c([nH]c5ccccc45)C3CC21 (configuration not stated)
inactive: locus YAL013W, strain DEP1, active compounds read low 1.03 | locus YBR021W, strain FUR4, active compounds read low 0.972 | locus YBR229C, strain ROT2, active compounds read low 1 | locus YCL029C, strain bik1, active compounds read low 1.03 | locus YDL035C, strain GPR1, active compounds read low 1 | locus YDL074C, strain BRE1, active compounds read low 1.02 | locus YDL101C, strain DUN1, active compounds read low 1.02 | locus YDL185W, strain tfp1, active compounds read low 1.01 | locus YDL192W, strain arf1, active compounds read low 1 | locus YDR101C, strain arx1, active compounds read low 1.01 | locus YDR150W, strain NUM1, active compounds read low 1.01 | locus YDR162C, strain NBP2, active compounds read low 1.03 | locus YDR318W, strain mcm21, active compounds read low 1 | locus YDR388W, active compounds read low 1.01 | locus YDR502C, strain sam2, active compounds read low 1.02 | locus YEL061C, strain CIN8, active compounds read low 1.01 | locus YER110C, active compounds read low 1.02 | locus YER155C, strain BEM2, active compounds read low 1.02 | locus YER167W, strain BCK2, active compounds read low 1.02 | locus YGL078C, strain dbp3, active compounds read low 1.01 | locus YGL086W, strain mad1, active compounds read low 1.02 | locus YGL248W, strain PDE1, active compounds read low 1.01 | locus YGR135W, strain pre9, active compounds read low 0.996 | locus YGR252W, strain gcn5, active compounds read low 0.951 | locus YHR030C, strain SLT2, active compounds read low 1.01 | locus YHR079C, strain IRE1 (second series), active compounds read low 1.01 | locus YHR094C, strain hxt1, active compounds read low 1.02 | locus YHR129C, strain ARP1, active compounds read low 1.01 | locus YHR200W, strain rpn10, active compounds read low 1.02 | locus YIL066C, strain RNR3, active compounds read low 1.01 | locus YIL073C, strain SPO22, active compounds read low 0.988 | locus YIL125W, strain kgd1, active compounds read low 1.01 | locus YIR030C, strain dcg1, active compounds read low 1.01 | locus YJL095W, strain BCK1, active compounds read low 1.03 | locus YJL134W, strain LCB3, active compounds read low 1.02 | locus YJL168C, strain set2, active compounds read low 1.01 | locus YJL187C, strain SWE1 (second series), active compounds read low 1.01 | locus YJR043C, strain POL32, active compounds read low 1.02 | locus YJR075W, strain HOC1, active compounds read low 1.04 | locus YKL009W, strain mrt4, active compounds read low 1.03 | locus YKL068W, active compounds read low 1.01 | locus YKL085W, strain MDH1 (second series), active compounds read low 0.998 | locus YKL085W, strain MDH1, active compounds read low 0.998 | locus YKR001C, strain vps1, active compounds read low 1.01 | locus YLR039C, strain RIC1, active compounds read low 1.06 | locus YLR058C, strain SHM2, active compounds read low 1.01 | locus YLR102C, strain apc9, active compounds read low 1.02 | locus YLR262C, strain YPT6, active compounds read low 1.06 | locus YLR268W, strain sec22, active compounds read low 1.03 | locus YLR330W, strain CHS5, active compounds read low 1.01 | locus YLR342W, strain FKS1 (second series), active compounds read low 1.05 | locus YLR371W, strain rom2, active compounds read low 1.02 | locus YLR418C, strain cdc73, active compounds read low 0.986 | locus YML016C, strain PPZ1, active compounds read low 1.01 | locus YML032C, strain rad52, active compounds read low 1.01 | locus YML124C, strain tub3, active compounds read low 1.01 | locus YMR078C, strain ctf18, active compounds read low 1.01 | locus YMR223W, strain ubp8, active compounds read low 0.988 | locus YMR263W, strain SAP30, active compounds read low 1.03 | locus YMR307W, strain GAS1, active compounds read low 1.02 | locus YNL067W, strain RPL9B, active compounds read low 1.03 | locus YNL233W, strain BNI4, active compounds read low 1.02 | locus YNL250W, strain rad50, active compounds read low 1.02 | locus YNL271C, strain bni1, active compounds read low 1.01 | locus YNL298W, strain CLA4, active compounds read low 1.02 | locus YNL307C, strain MCK1, active compounds read low 1.02 | locus YNL322C, strain KRE1, active compounds read low 1.01 | locus YNR052C, strain pop2, active compounds read low 1 | locus YOL012C, strain htz1 1.58 | locus YOL147C, strain pex11, active compounds read low 1.02 | locus YOR061W, strain CKA2, active compounds read low 1.01 | locus YOR069W, strain VPS5, active compounds read low 1.01 | locus YOR136W, strain idh2, active compounds read low 1.02 | locus YOR144C, strain elg1, active compounds read low 1.01 | locus YOR184W, strain ser1, active compounds read low 1.03 | locus YOR316C, strain cot1, active compounds read low 1.02 | locus YPL055C, strain LGE1, active compounds read low 1.03 | locus YPR119W, strain clb2, active compounds read low 1.01 | locus YPR141C, strain kar3, active compounds read low 1.01 | locus YPR163C, strain tif3, active compounds read low 1.01 | locus YPR167C, strain met16, active compounds read low 0.999 | strain wtn01, active compounds read low 1.02
